# Measured values taken from PubChem BioAssay (Tox21).
# “And” between values parts separate entries of the source, which are not always exact repeats. Equal entries are not always repeated. Records with an inconclusive call do not appear. Where a call stands in place of a potency, no number is given. The source made the active and inactive calls. Unless noted, calls follow the shape of the dose curve; as a rule, active = well fitted curve in the direction sought with a large enough effect in the repeat runs; inconclusive = weak or mixed curves; inactive = no such curve, though single readings can be large; an effect the other way counts as inactive or inconclusive.
# Experiments:
# [1] = qHTS assay to identify small molecule agonists of the RXR signaling pathway - cell viability counter screen (AID 1159529);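 also: HEK 293T cells carrying an RXR-alpha UAS beta-lactamase reporter; series mostly up to about 77 µM; nearly all actives have a fitted effect of over 50% in size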
# Procedure, shortened: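 In this parallel viability measure, GeneBLAzer RXR-alpha HEK 293T cells (2% charcoal-stripped FBS) were given a 5 hr preincubation, treated with compounds 16 hr at 37 C, and read by CellTiter-Glo luminescence.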
# [2] = qHTS assay to identify small molecule antagonists of the retinoid acid receptor (RAR) signaling pathway - cell viability counter screen (AID 1159551); also: nearly all actives have a fitted effect of over 35% in size
# Procedure, shortened: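 Seed C3RL4 cells; next day add compound, then retinol to 1 uM final; incubate 6 h at 37 C; add CellTiter-Glo; read luminescence after 30 min at RT.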
# [3] = qHTS assay to identify small molecule antagonists of the retinoic acid receptor (RAR) signaling pathway (AID 1159552; also: nearly all actives have a fitted effect of over 50% in size)
# Procedure, shortened: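 C3RL4 RARE-luc cells, overnight plating; retinol 1 uM final added right after compound; 6 hr 37 C; luciferase read at 30 min RT.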
# [4] = qHTS assay to identify small molecule agonists of the retinoic acid receptor (RAR) signaling pathway (AID 1159553); also: potency is read from the fitted curve at half-maximal effect
# Procedure, shortened: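 Activation of retinol signaling was monitored via a RARE luciferase reporter in C3RL4 cells. After 6 hr compound treatment at 37 C, detection reagent was added for 30 min at room temperature before luminescence reading.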
# [5] = qHTS assay to identify small molecule antagonists of the estrogen related receptor (ERR) signaling pathway - cell viability counter screen (AID 1224818);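 also: series mostly up to about 46 µM; viability measured after 17.5 h of compound exposure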
# Procedure, shortened: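 In the same ERR cell assay, compound-treated wells (17.5 h, 37 C) were multiplexed with a fluorogenic viability reagent, CellTiter-Fluor, read after 30 min to flag cytotoxic substances.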
# [6] = qHTS assay to identify small molecule antagonists of the estrogen related receptor signaling pathway with the pleiotropic PPARgamma coactivator (PGC) cell viability counter screen (AID 1224822; also: series mostly up to about 46 µM)
# Procedure, shortened: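 Compounds in DMSO, with positive and negative controls, were applied to PGC/ERR cells (2,000/well) and left 17.5 h at 37 C before CellTiter-Fluor detection.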
# [7] = qHTS assay to identify small molecule antagonists of the estrogen related receptor (ERR) signaling pathway (AID 1224819;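 also: luminescence from an ERR-driven luciferase reporter measured with One-Glo reagent; series mostly up to about 46 µM; nearly all actives have a fitted effect of over 50% in size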)
# Procedure, shortened: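 qHTS in ERR cells, 2,000/well, 1536 format. Cpd (DMSO) added after 6 h settle, 18 h 37 C. One-Glo luminescence, 30 min RT.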
# [8] = qHTS assay to identify small molecule agonists of the estrogen related receptor (ERR) signaling pathway (AID 1224820)
# Procedure, shortened: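 Cells: ERR line from NTP, 2,000/well. Pre-incubation 6 h, 37 C/5% CO2. Compound (DMSO) pin transfer, 18 h 37 C. One-Glo, 30 min RT, luminescence.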
# [9] = tested on: estrogen-related receptor alpha (ERRalpha) with PGC-1alpha coactivator, human; assay: qHTS assay to identify small molecule antagonists of the estrogen related receptor signaling pathway with the pleiotropic PPARgamma coactivator (PGC) (AID 1224821; calls by dose curve;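 also: series mostly up to about 46 µM; lower luminescence signal means antagonism of PGC/ERR signalling; nearly all actives have a fitted effect of over 50% in size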)
# Procedure, shortened: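 Luminescent read-out (One-Glo, 30 min at room temperature) following 18 h treatment of PGC/ERR cells at 37 C with compounds delivered in DMSO. Cells had settled 6 h at 37 C/5% CO2 before dosing.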
# [10] = qHTS assay to identify small molecule agonists of the estrogen related receptor signaling pathway with the pleiotropic PPARgamma coactivator (PGC) (AID 1224823)
# Procedure, shortened: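 Steps: plate PGC/ERR cells at 2,000 cells/well; incubate 6 h, 37 C/5% CO2; pin-transfer compounds (DMSO); incubate 18 h, 37 C; add One-Glo; 30 min RT; read luminescence.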
smiles,measurement,setting,value
COc1ccc(CCC(C)=O)cc1,outcome,[1],inactive
same,outcome,[2],inactive
same,outcome,[3],inactive
Cc1ccc(C(C)C)c(O)c1,outcome,[1],inactive
same,outcome,[2],inactive
same,outcome,[3],inactive
same,Potency,[4],inactive
Clc1ccccn1,outcome,[1],inactive
same,outcome,[2],inactive
same,outcome,[3],inactive
Cc1ccc2ncccc2c1,outcome,[1],inactive
same,outcome,[2],inactive
same,outcome,[3],inactive
CC1(C)OC[C@@H]2O[C@@]3(C(=O)O)OC(C)(C)O[C@H]3[C@@H]2O1,outcome,[1],inactive
same,outcome,[2],inactive
same,outcome,[3],inactive
same,Potency,[4],inactive
Brc1ccc(Br)c(Br)c1,outcome,[1],inactive
same,outcome,[2],inactive
same,outcome,[3],inactive
c1ccc(Oc2ccccc2)cc1,outcome,[1],inactive
same,outcome,[2],inactive
same,outcome,[3],inactive
same,Potency,[4],inactive
CC(CCl)OP(=O)(OC(C)CCl)OC(C)CCl (centres undefined),outcome,[1],inactive
same,outcome,[2],inactive
same,outcome,[3],inactive
CC(C)CC(C)O (centres undefined),outcome,[1],inactive
same,outcome,[2],inactive
same,outcome,[3],inactive
same,Potency,[4],inactive
CNC(=O)Oc1ccc2c(c1)[C@]1(C)CCN(C)[C@@H]1N2C,outcome,[1],inactive
same,outcome,[5],inactive
same,outcome,[6],inactive
CC1(C)S[C@@H]2[C@H](NC(=O)COc3ccccc3)C(=O)N2[C@H]1C(=O)O,outcome,[1],inactive
same,outcome,[3],inactive
CCCCCCCCCCCCCCCCO,outcome,[1],inactive
same,outcome,[2],inactive
same,outcome,[3],inactive
same,Potency,[4],inactive
O=c1[nH]cnc2[nH]ncc12,outcome,[1],inactive
same,outcome,[2],inactive
same,outcome,[3],inactive
same,outcome,[5],inactive
same,outcome,[6],inactive
CCOCC(=O)O,outcome,[1],inactive
same,outcome,[3],inactive
O=C(O)c1ccccc1C(=O)O,outcome,[1],inactive
same,outcome,[3],inactive
Cc1ccc(S(=O)(=O)N=C=O)cc1,outcome,[1],inactive
same,outcome,[3],inactive
same,Potency,[4],inactive
CC1(C)CC(N)CC(C)(CN)C1 (centres undefined),outcome,[1],inactive
same,outcome,[3],inactive
CC(=O)OC1CC(C)OC(C)O1 (centres undefined),outcome,[1],inactive
same,outcome,[3],inactive
CC(C)(Oc1ccc(CCNC(=O)c2ccc(Cl)cc2)cc1)C(=O)O,outcome,[1],inactive
same,outcome,[2],inactive
same,outcome,[5],inactive
same,outcome,[7],inactive
same,outcome,[8],inactive
same,outcome,[9],inactive
same,outcome,[6],inactive
same,outcome,[10],inactive
CCNc1ccccc1,outcome,[1],inactive
same,outcome,[3],inactive
CC1(C)NC(=O)NC1=O,outcome,[1],inactive
same,outcome,[2],inactive
same,outcome,[3],inactive
same,Potency,[4],inactive
CN1C(=O)CC[C@H]1c1cccnc1,outcome,[1],inactive
same,outcome,[2],inactive
same,outcome,[5],inactive
same,outcome,[6],inactive
CC(C)OC(=O)COc1ccc(Cl)cc1Cl,outcome,[1],inactive
same,outcome,[3],inactive
same,Potency,[4],inactive
C=C(C)CNCC,outcome,[1],inactive
same,outcome,[3],inactive
same,Potency,[4],inactive
CCOCCOCCOCCO,outcome,[1],inactive
same,outcome,[3],inactive
same,Potency,[4],inactive
OCc1cccc(Oc2ccccc2)c1,outcome,[1],inactive
same,outcome,[3],inactive
same,Potency,[4],inactive
c1ccc2c(c1)Cc1ccccc1-2,outcome,[1],inactive
same,outcome,[2],inactive
same,outcome,[3],inactive
same,Potency,[4],inactive
C[C@]12CCC(=O)C=C1CC[C@@H]1[C@@H]2[C@@H](O)C[C@@]2(C)[C@H]1CC[C@]2(O)C(=O)CO,outcome,[1],inactive
same,outcome,[2],inactive
same,outcome,[3],inactive
same,Potency,[4],inactive
same,outcome,[5],inactive
same,outcome,[6],inactive
CN(C)CCOC(=O)COc1ccc(Cl)cc1,outcome,[1],inactive
same,outcome,[2],inactive
same,outcome,[3],inactive
same,outcome,[5],inactive
same,outcome,[7],inactive
same,outcome,[8],inactive
same,outcome,[9],inactive
same,outcome,[6],inactive
same,outcome,[10],inactive
CC(C)c1cccc(C(C)C)c1,outcome,[1],inactive
same,outcome,[3],inactive
same,Potency,[4],inactive
CC(=O)CC(C)(C)O,outcome,[1],inactive
same,outcome,[3],inactive
same,Potency,[4],inactive
CC(O)CC(C)(C)O (centres undefined),outcome,[1],inactive
same,outcome,[3],inactive
O=C(O)c1ccc(C(=O)O)c(C(=O)O)c1,outcome,[1],inactive
same,outcome,[3],inactive
same,Potency,[4],inactive
CCCCCC(=O)O,outcome,[1],inactive
same,outcome,[2],inactive
same,outcome,[3],inactive
same,Potency,[4],inactive
CC(=O)Oc1ccc(C)cc1,outcome,[1],inactive
same,outcome,[2],inactive
same,outcome,[3],inactive
same,Potency,[4],inactive
CC(C)(C)c1cc(Cc2cc(C(C)(C)C)c(O)c(C(C)(C)C)c2)cc(C(C)(C)C)c1O,outcome,[1],inactive
same,outcome,[2],inactive
same,outcome,[3],inactive
same,Potency,[4],inactive
CCCCCCO,outcome,[1],inactive
same,outcome,[3],inactive
same,Potency,[4],inactive
CCCCOC(=O)c1ccc(N)cc1,outcome,[1],inactive
same,outcome,[2],inactive
same,outcome,[3],inactive
same,Potency,[4],26.9 µM (active) and 21.1 µM (active)
CNC(=S)N(C)C,outcome,[1],inactive
same,outcome,[2],inactive
same,outcome,[3],inactive
same,Potency,[4],inactive
OCc1ccccc1,outcome,[1],inactive
same,outcome,[2],inactive
same,outcome,[3],inactive
same,Potency,[4],inactive
CC(C)CCCCCCCOC(=O)CCCCC(=O)OCCCCCCCC(C)C,outcome,[1],inactive
same,outcome,[3],inactive
Nc1nc(N)nc(-c2ccccc2)n1,outcome,[1],inactive
same,outcome,[3],inactive
same,Potency,[4],inactive
C=CC(=O)OCCC(=O)O,outcome,[1],inactive
same,outcome,[2],inactive
same,outcome,[3],inactive
same,Potency,[4],inactive
C=C(C)C(=O)OCC(C)C,outcome,[1],inactive
same,outcome,[3],inactive
Nc1ccc(Cl)c(N)c1,outcome,[1],inactive
same,outcome,[2],inactive
same,outcome,[3],inactive
same,Potency,[4],68.6 µM (active)
CC(C)CC(=O)CC(C)CC(C)C (centres undefined),outcome,[1],inactive
same,outcome,[3],inactive
same,Potency,[4],inactive
COCCOC(=O)c1ccccc1C(=O)OCCOC,outcome,[1],inactive
same,outcome,[3],inactive
same,Potency,[4],inactive
